Test results as given in a collection of fitness landscapes (doi:10.1016/j.celrep.2020.107928).
The full ranking holds about 81,000 sequences; the median of “one-hybrid fitness for binding parS DNA” is about -0.17, and the highest 2% start at about 0.51. Only a selection was taken, and the highest values are over-represented in it overall.

B1: Caulobacter ParB omega fusion; a variant is named by its letters at X, in order, B8GW30 (parent)
chain: MESVVVGEPGMSEGRRGLGRGLSALLGEVDAAPAQAPGEQLGGSREAPIEILQRNPDQPRRTFREEDLEDLSNSIREKGVLQPILVRPSPDTAGEYQIVAGERAWRAAQRAGLKTVPIMVRELDDLAVLEIGIIENVQRADLNVLEEALSYKVLMEKFERTQENIAQTIGKSXSHVANXMRLLXLPDEVQSYLVSGELTAXHARAIAAAADPVALAKQIIEGGLSVRETEALARKAPNLSAGKSKGGRPPRVKDTDTQALESDLSSVLGLDVSIDHRGSTGTLTITYATLEQLDDLCNRLTRGI

Variants of: B1
Assay: one-hybrid fitness for binding parS DNA (scaled: cognate 1, non-cognate 0); higher = stronger binding
Details: with parS DNA site
How it was run: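 In E. coli USO, a HIS3 reporter with its site placed 19 bp from the promoter was used to select Caulobacter ParB variants randomised at four specificity codons. Growth lasted 48 hours at 37°C on histidine-free M9 containing 0.1 mM IPTG and 5 mM 3-AT. Fitness was taken as the log change in variant-to-wild-type read ratio from Illumina sequencing of pre- and post-selection plasmids, rescaled between the non-cognate and cognate sites.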

Variant	one-hybrid fitness for binding parS DNA
DCRS	≤ 0.2
IAEG	≤ 0.2
SAYT	≤ 0.2
MHTF	≤ 0.2
PSYT	≤ 0.2
VTEN	≤ 0.2
RTYG	1.02
NTYG	≤ 0.2
RTYQ	≤ 0.2
HADL	≤ 0.2
RIIN	0.379
RCPT	0.604
RIPT	0.549
RIIK	≤ 0.2
RIIT	0.715
RIPN	≤ 0.2
RPPT	≤ 0.2
REPT	≤ 0.2
RIPP	≤ 0.2
YDNV	≤ 0.2
FNSY	≤ 0.2
TSTS	≤ 0.2
SATQ	≤ 0.2
RMWK	≤ 0.2
RLRL	≤ 0.2

Variant	one-hybrid fitness for binding parS DNA
KRHS	≤ 0.2
PLTH	≤ 0.2
RAHT	0.928
RACT	0.852
RAYR	≤ 0.2
RACN	0.41
RAQM	0.31
RAQT	0.894
RAQF	0.229
RAYM	0.324
RAHM	0.329
RACD	≤ 0.2
RAYT	0.904
RAHH	0.26
MLRS	≤ 0.2
GTET	≤ 0.2
SSAG	≤ 0.2
DLPN	≤ 0.2
DGPD	≤ 0.2
NYGR	≤ 0.2
SRPW	≤ 0.2
LATK	≤ 0.2
AQEG	≤ 0.2
QIWY	≤ 0.2
RARF	0.28

Variant	one-hybrid fitness for binding parS DNA
RAND	0.215
RANN	0.434
RAGQ	≤ 0.2
RASY	0.459
RASQ	≤ 0.2
RANT	0.907
RAGR	≤ 0.2
RAST	0.911
RARQ	≤ 0.2
RART	0.836
RAGT	0.92
PKYV	≤ 0.2
APEG	≤ 0.2
FICL	≤ 0.2
GDRF	≤ 0.2
VNRI	≤ 0.2
QPAD	≤ 0.2
QAKR	≤ 0.2
PSVL	≤ 0.2
PTYM	≤ 0.2
RADK	≤ 0.2
RAWT	0.809
RALK	≤ 0.2
RAWN	0.384
RADR	≤ 0.2

Variant	one-hybrid fitness for binding parS DNA
RALQ	≤ 0.2
RADT	0.732
RAWH	0.223
RALT	0.888
MCRN	≤ 0.2
QVLP	≤ 0.2
NHYR	≤ 0.2
EVTS	≤ 0.2
GHDR	≤ 0.2
HVTM	≤ 0.2
PTLD	≤ 0.2
TYDN	≤ 0.2
AAAL	≤ 0.2
LNIY	≤ 0.2
RPMS	≤ 0.2
RLMS	1.04
RMMD	≤ 0.2
RMMS	1.03
RIMP	≤ 0.2
RLMD	≤ 0.2
RMML	≤ 0.2
RCMS	1.01
RIMS	1.04
RLMN	0.459
RIMH	0.264

Variant	one-hybrid fitness for binding parS DNA
RCMP	0.232
THDG	≤ 0.2
EQQR	≤ 0.2
MVPW	≤ 0.2
ASII	≤ 0.2
PLHG	≤ 0.2
GYPH	≤ 0.2
CVTM	≤ 0.2
RSMS	0.994
RSMN	0.402
RKMD	≤ 0.2
RHMD	≤ 0.2
RKMS	0.876
RRMP	≤ 0.2
RHMS	0.966
RRMN	0.4
RKMN	0.372
RSMH	0.245
RHMH	≤ 0.2
RRMS	0.704
PLPS	≤ 0.2
QYNK	≤ 0.2
EHAS	≤ 0.2
VMVC	≤ 0.2
RHYV	≤ 0.2

Variant	one-hybrid fitness for binding parS DNA
SIFD	≤ 0.2
LPVS	≤ 0.2
RTMD	≤ 0.2
RAMH	≤ 0.2
RFMP	≤ 0.2
RFMS	0.983
RTMS	0.981
RAMD	≤ 0.2
RTMH	≤ 0.2
RFMH	≤ 0.2
RAMS	1.02
TRVI	≤ 0.2
NMKR	≤ 0.2
LWSA	≤ 0.2
HELA	≤ 0.2
TPTY	≤ 0.2
TLRR	≤ 0.2
RTVA	0.566
RTKA	0.808
NTVA	≤ 0.2
NTKA	≤ 0.2
DTKA	≤ 0.2
WIMN	≤ 0.2
RIYI	≤ 0.2
TADM	≤ 0.2

Variant	one-hybrid fitness for binding parS DNA
QLFQ	≤ 0.2
KDMG	≤ 0.2
RKAG	0.959
RKAN	0.343
RKFG	0.946
RKFQ	≤ 0.2
RKFK	≤ 0.2
RKAH	≤ 0.2
VRYQ	≤ 0.2
SMCS	≤ 0.2
TFRT	≤ 0.2
GREF	≤ 0.2
GPDK	≤ 0.2
TATR	≤ 0.2
NFAG	≤ 0.2
DFAG	≤ 0.2
RFFG	0.776
NFFG	≤ 0.2
KFFG	≤ 0.2
RFAG	0.941
SCLF	≤ 0.2
FALR	≤ 0.2
IHMV	≤ 0.2
LILG	≤ 0.2
TTYT	≤ 0.2

Variant	one-hybrid fitness for binding parS DNA
KWSC	≤ 0.2
LCWL	≤ 0.2
RSLC	0.939
RPLC	≤ 0.2
RSLK	≤ 0.2
RELC	≤ 0.2
RDLC	≤ 0.2
RCLC	1.02
QCAL	≤ 0.2
RIIL	≤ 0.2
MQLE	≤ 0.2
WYDG	≤ 0.2
RCFC	1.03
RPFC	≤ 0.2
REFC	≤ 0.2
RSFC	0.892
RSFM	0.292
RDFC	≤ 0.2
DKNG	≤ 0.2
YTIY	≤ 0.2
